# Assay outcomes from PubChem BioAssay.
# This is a sample that favours compounds with a hit; in the whole collection about 4.8% have one here.
# Calb FLC: affects C. albicans growth with fluconazole; C. albicans CaCi-2 (fluconazole-resistant clinical isolate) + fluconazole, Alamar Blue growth, 48 h; 0.57% of 300,000 active; growth inhibition, % (no concentration beside the values);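 active means growth inhibition above about 58% in most replicates, limit read from the data, passing the limit was not always enough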;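 further: all wells also contain fluconazole at 8 µg/ml as a sub-toxic cotreatment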
# CSC inhib: cancer stem cell inhibition; cancer stem cell-like cells viability, luminescence; inhibition, % at 7.5 µM; 1.1% of 300,000 active; AID 2717; in the data active means inhibition above about 75%; tested in HMLE shEcad cells
# Mdm2-MdmX inh: human Mdm2/MdmX binding inhibition. 3% of 330,000 active. SaOS-2 split-luciferase Mdm2/MdmX complementation, luminescence. inhibition, % at 8 µM. AID 485346. O15151+Q00987;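 active means inhibition of at least 50% at 8 µM in the primary screen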
# Target sequence (O15151 whole entry, looked up): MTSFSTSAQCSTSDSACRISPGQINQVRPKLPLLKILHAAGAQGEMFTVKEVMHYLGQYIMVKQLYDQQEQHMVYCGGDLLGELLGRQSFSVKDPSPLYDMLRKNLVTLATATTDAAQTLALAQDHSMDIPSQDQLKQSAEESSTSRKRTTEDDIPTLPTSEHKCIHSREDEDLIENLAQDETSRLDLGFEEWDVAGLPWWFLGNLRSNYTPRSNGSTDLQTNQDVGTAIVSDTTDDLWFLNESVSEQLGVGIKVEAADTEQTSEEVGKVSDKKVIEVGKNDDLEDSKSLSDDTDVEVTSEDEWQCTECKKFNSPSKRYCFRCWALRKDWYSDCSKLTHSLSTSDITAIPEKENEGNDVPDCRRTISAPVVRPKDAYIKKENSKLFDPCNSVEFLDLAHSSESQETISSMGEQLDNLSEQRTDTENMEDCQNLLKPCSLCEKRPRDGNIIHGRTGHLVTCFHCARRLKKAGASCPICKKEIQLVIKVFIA
# Target sequence (Q00987 whole entry, looked up): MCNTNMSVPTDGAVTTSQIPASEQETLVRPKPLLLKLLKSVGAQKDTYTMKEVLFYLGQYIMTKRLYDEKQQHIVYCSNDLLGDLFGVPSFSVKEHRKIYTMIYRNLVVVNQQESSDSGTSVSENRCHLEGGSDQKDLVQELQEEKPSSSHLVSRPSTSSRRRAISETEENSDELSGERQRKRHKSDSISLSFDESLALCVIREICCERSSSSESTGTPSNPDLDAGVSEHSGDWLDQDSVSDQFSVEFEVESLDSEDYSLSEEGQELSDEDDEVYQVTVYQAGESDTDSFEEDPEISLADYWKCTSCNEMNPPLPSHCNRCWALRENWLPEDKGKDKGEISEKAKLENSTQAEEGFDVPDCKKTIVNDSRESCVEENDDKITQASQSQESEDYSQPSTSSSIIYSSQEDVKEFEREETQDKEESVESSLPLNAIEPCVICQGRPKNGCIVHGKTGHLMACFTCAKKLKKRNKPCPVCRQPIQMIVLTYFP
# MPTP inh: inhibitors of mitochondrial permeability transition pore; isolated mouse mitochondria, Ca2+ swelling absorbance, 30 min; inhibition, % at 10 µM; 1.4% of 360,000 active; AID 602449;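 active means inhibition of 50% or more, scaled per plate between neutral and stimulator controls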
# Beta cell apopt: beta cell apoptosis inhibition; 0.8% of 300,000 active; INS-1E cytokine-induced death, ATP luminescence, 48 h; percent of positive-control rescue, neutral wells zero; AID 435005; protection from apoptosis, % (test concentration not listed);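 active means Every replicate reaches about 75%, or at least half do and their mean reaches it too, limit read from the data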;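 further: higher means more ATP so stronger rescue from cytokine killing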
# Numbers stand for hits; – = inactive; ? = inconclusive; · = not tested or not shown.
SMILES,Calb FLC,CSC inhib,Mdm2-MdmX inh,MPTP inh,Beta cell apopt
Cc1cccc(C)c1OCC(=O)NNC(=S)NC(=O)C1CC1,76.3,–,–,–,–
O=C(Nc1ccccc1)C1=C[C@H](c2csc3ccccc23)C[C@H](OCCCCO)O1,–,–,–,–,–
CCCCCCCN1C(Nc2ccccc2)=NC[C@@H]1Cc1ccccc1,84,–,–,–,–
Fc1ccccc1N=C1NN=C(c2ccccc2)CS1,–,–,–,–,97.4
O=C1/C(=C/c2ccccn2)SC(=S)N1N1CCOCC1,–,–,–,–,·
CCOC(=O)[C@]12CCCC=C1N(Cc1cccc3ccccc13)C(=O)[C@H](CC(=O)NCCc1ccccc1OC)C2,·,·,·,–,·
Cc1cc(C)c(OCC(=O)OCC(=O)N2c3ccccc3CC2C)c(C)c1 (stereo unspecified),–,–,–,–,–
COc1ccc2c(c1OC)C(=O)N1N=C(c3ccc(O)cc3)CC21 (stereo unspecified),93.5,–,–,–,–
O=C1c2cccc3c([N+](=O)[O-])ccc(c23)C(=O)N1O,–,–,–,–,–
CCCCCCc1c(C)nc(-n2[nH]c(C)c(CCO)c2=O)[nH]c1=O,93.1,–,–,–,–
O=C(/C=C\c1ccccc1)NCC(=O)N/N=C/c1ccc(O)cc1O,–,103.9,–,–,–
FC(F)(F)c1nnc(N2CCN(c3ccc(Cl)cc3)CC2)s1,–,–,–,–,–
CC1CCCCC1NC(=O)/C(C#N)=C/c1ccccc1F (stereo unspecified),–,80.8,–,–,–
NC(CCc1ccccc1)c1csc(Nc2nccc(C(F)(F)F)n2)n1 (stereo unspecified),·,·,·,–,·
COCc1nnc(NC(=O)c2ccc(S(=O)(=O)N(CC(C)C)CC(C)C)cc2)o1,–,–,–,–,–
CCN(c1ccccc1)S(=O)(=O)c1ccc(C(=O)Nc2nnc(-c3ccco3)o2)cc1,?,86.8,–,–,–
CCC(O)CC(C(=O)NNc1ccccc1)C(=O)NNc1ccccc1 (stereo unspecified),100.4,–,–,–,–
CCOC(=O)NNc1ccccc1,–,–,–,–,–
CC(C)(C)CNC(=O)C1(C)CCN1C(=O)c1ccccc1CCc1ccccc1 (stereo unspecified),·,·,·,–,·
CCCCOCCCNC(=S)Nc1ccc(S(=O)(=O)N2CCOCC2)cc1,–,–,–,–,–
CC(=O)N1CCCc2cc(S(=O)(=O)NCc3ccc(C)cc3)ccc21,–,–,–,–,–
CCCCn1c(C2CCCCC2)nc2cc3[nH]c(=O)c(C(C)C)nc3cc21,–,81,–,–,·
COc1cc(/C=C2\SC(=S)NC2=O)ccc1OS(=O)(=O)c1ccccc1,–,97,–,·,113
O=C(c1cc(-c2cccc(Cl)c2)nc2ccccc12)N1CCN(c2ccccn2)CC1,–,–,–,–,96
CCCCCCSc1ccc(-c2nc3ccccn3c2NCCCC)cc1,–,86,–,–,–
SMILES,Calb FLC,CSC inhib,Mdm2-MdmX inh,MPTP inh,Beta cell apopt
CCN1C(=NCC2CC2)N[C@@H](c2cccc(C(F)(F)F)c2)C(C(=O)OC)=C1C,–,–,–,–,–
CCCCCCCCN1C(=O)[C@H](CC(=O)NCCCOC)C[C@@]2(C(=O)OC)CCCCC=C12,·,·,·,–,·
CCOC(=O)NC1CCc2cc(OC)c(OC)c(OC)c2-c2ccc(SC)c(=O)cc21 (stereo unspecified),·,·,·,–,·
CC(C)C[C@H](NC(=O)CC[C@H]1O[C@@H](n2ccc(=O)[nH]c2=O)[C@H](O)[C@@H]1O)C(=O)O,·,·,·,–,·
O=[N+]([O-])c1ccc2nc(-c3ccccc3[N+](=O)[O-])[nH]c2c1,–,–,–,–,–
Cc1cc2cc(CN(Cc3ccc4c(c3)OCO4)C(=O)c3ccco3)c(=O)[nH]c2cc1C,–,–,–,–,–
COC(=O)[C@@H]1CCCN1Cc1nc(Cc2ccccc2F)no1,92,–,–,–,–
CC1(C)CC(=O)C2=C(C1)OC1=C(C(=O)CC(C)(C)C1)C2c1cc([N+](=O)[O-])cc([N+](=O)[O-])c1O,91.2,–,–,–,·
COc1cccc(C(C(=O)NC2CCCC2)N2CCN(c3cc(C)nc4ccccc34)CC2)c1OC (stereo unspecified),·,·,·,–,·
O=C(/C=C\Nc1ccccn1)c1ccccc1,–,–,–,–,–
OC(c1ccc(F)c(F)c1)c1nc(-c2ccc3c(c2)OCO3)cs1 (stereo unspecified),·,·,·,–,·
COCCOC(=O)c1[nH]c2c(c1C)C(=O)CC(c1cccs1)C2 (stereo unspecified),–,·,·,–,·
COc1cc(/C=C2/SC(=S)NC2=O)ccc1OS(=O)(=O)c1ccc(C)cc1,–,102,–,–,–
